ALDH1A1 inh: qHTS Assay for Inhibitors of Aldehyde Dehydrogenase 1 (ALDH1A1) | Purified ALDH1A1, NADH fluorescence, propionaldehyde substrate | Potency, µM (highest dose often 75.3 µM), most hits filed as inhibitors | 220,000 compounds, 7.3% hits | AID 1030, 2008; active = well fitted inhibition curve with a large enough effect, not every such curve was filed as active; inconclusive = small, poorly fitted or top-dose-only effect, or another doubt; inactive = no such curve, though single readings can be large or run the other way
Target sequence (P00352 whole entry, looked up): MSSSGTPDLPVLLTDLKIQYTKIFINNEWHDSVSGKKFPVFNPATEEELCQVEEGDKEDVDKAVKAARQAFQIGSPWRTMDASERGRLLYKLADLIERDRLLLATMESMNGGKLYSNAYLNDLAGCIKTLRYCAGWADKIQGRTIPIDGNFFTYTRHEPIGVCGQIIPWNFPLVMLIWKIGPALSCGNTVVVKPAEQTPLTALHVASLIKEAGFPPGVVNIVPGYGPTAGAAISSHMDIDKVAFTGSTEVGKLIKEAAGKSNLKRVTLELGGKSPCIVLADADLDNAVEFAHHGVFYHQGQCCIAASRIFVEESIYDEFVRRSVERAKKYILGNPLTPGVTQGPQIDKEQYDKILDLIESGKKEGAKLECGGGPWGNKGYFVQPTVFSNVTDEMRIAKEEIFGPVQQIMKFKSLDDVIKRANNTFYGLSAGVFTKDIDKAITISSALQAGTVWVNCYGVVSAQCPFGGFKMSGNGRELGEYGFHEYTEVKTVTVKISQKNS
PNC inhibitor: High Content Assay for Compounds that inhibit the Assembly of the Perinucleolar Compartment; PC3M PTB-GFP, PNC prevalence imaging, 16 h; hits give low values; 140,000 compounds, 3.1% hits; activity change (PNC), negative = inhibition, % at 10 µM;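 active = readout at or below -70, meaning at least 70% loss of cells showing the perinucleolar compartment, a nuclear body marking cancer cells; inconclusive = readout between -30 and a set limit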
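PC3M cells stably expressing PTB-GFP, 750–1000 cells/well, treated 16 h at 37 °C with compound (23 nl of library stock), in duplicate. After paraformaldehyde fixation and Hoechst stain, imaged at 20x; PNC prevalence scored by image analysis.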
HPGD inh: qHTS Assay for Inhibitors of HPGD (15-Hydroxyprostaglandin Dehydrogenase) | 15-hydroxyprostaglandin dehydrogenase [NAD(+)] (Homo sapiens), P15428 | purified HPGD, NADH fluorescence kinetic, PGE2 substrate | Potency, µM, most hits filed as inhibitors | 150,000 compounds, 4.3% hits; active = well fitted inhibition curve with a large enough effect, not every such curve was filed as active; inconclusive = small, poorly fitted or top-dose-only effect, or another doubt; inactive = no such curve, though single readings can be large or run the other way
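NADH formation kinetics: reaction with 30 uM PGE2 and 1 mM NAD+ (final), 20 nM enzyme, Tris-HCl pH 8 with Tween 20, after 15 min compound preincubation at room temperature. Fluorescence change, last versus first of five reads.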
ALOX12 inhib: qHTS Assay for Inhibitors of 12-hLO (12-human lipoxygenase) | Polyunsaturated fatty acid lipoxygenase ALOX12 (Homo sapiens), P18054 | purified 12-hLO, xylenol orange hydroperoxide absorbance | Potency, µM (top dose mostly 57.1 µM), actives largely listed as inhibitors | 150,000 compounds, 0.12% hits | AID 1452, 2008; note: nearly all actives have a fitted effect of over 55% in size
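Hydroperoxide output read as Fe(III)-xylenol orange absorbance, 573-to-405 nm ratio, after 30 min reaction with 40 uM arachidonic acid. Enzyme: 150 nM purified human 12hLO, 15 min compound preincubation; 25 mM Hepes pH 7.0, room temperature.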
GLA inh pH 4.5: qHTS Assay for Inhibitors of Human alpha-Galactosidase at pH 4.5; purified enzyme, 4-MU-alpha-Gal fluorescence, pH 4.5; AID 1467, 2008; activity change, negative = inhibition, % at 105 µM; 230,000 tested, under 10 active
aGal spleen mod: qHTS Assay for Inhibitors and Activators of Human alpha-Galactosidase From Spleen Homogenate; Potency, µM (highest dose often 80 µM), usual class: inhibitors; human spleen homogenate, 4MU-alpha-Gal fluorescence, 40 min; Alpha-galactosidase A (Homo sapiens), P06280; 240,000 compounds, 0.008% hits
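Human spleen homogenate (1 ug) as enzyme source, 4-methylumbelliferyl-alpha-D-galactopyranoside 1 mM final, citrate/phosphate pH 5.0 with 0.01% Tween-20. Compounds 40 min at 37C, NaOH/glycine stop; fluorescence Ex 365/Em 440, Hill-fit AC50.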
Hits are given with their value; n = inactive; u = inconclusive; x = no result given; [ ] = another dose, or the depositor's remark. This is a sample that favours compounds with a hit; in the whole collection about 10% have one here. Unless noted, calls come from the whole dose curve; as a rule, active = well fitted curve in the direction sought with a large enough effect; inconclusive = small, poorly fitted or top-dose-only effect, or another doubt; inactive = no such curve, though single readings can be large; an effect the other way counts as inactive or inconclusive.

SMILES	ALDH1A1 inh	PNC inhibitor	HPGD inh	ALOX12 inhib	GLA inh pH 4.5	aGal spleen mod
O=C(/C=C/c1ccco1)c1ccc(NC(=O)C23CC4CC(CC(C4)C2)C3)cc1	25µM	n	u	n	n	n
Clc1ccccc1-c1nnn(Cc2ccc(-c3nn[nH]n3)cc2)n1	16µM	n	13µM	n	n	n
CCCC[n+]1ccn(-c2nc3ccccc3nc2[N-]S(=O)(=O)c2cccs2)c1	x	x	x	x	n	n
CC(c1ccccc1)n1cc(C(=O)NCCN2CCOCC2)nn1 (stereo not drawn)	n	n	n	n	n	n
CCN(CC)C(=O)C1CCN(c2ncnc3c2cnn3-c2ccc(C)cc2C)CC1	10µM	n	22µM	n	n	n
Cc1nc(N2CCCCC2)c2sc(=S)n(C)c2n1	n	n	n	n	n	n
O=C(Cc1ccc(Cl)c(Cl)c1)Nc1ccc2[nH]c(=O)[nH]c2c1	n	x	x	x	n	n
CCCCCCCC/C=C/CCCCCCCC(=O)NCCOP(=O)(O)O	x	x	x	x	x	n
CCOc1ccc(C(C)=O)cc1CC(C(N)=O)C(N)=O	n	n	n	n	n	n
NS(=O)(=O)c1cc(C(=O)OCC(=O)c2ccccc2)c(Cl)cc1Cl	15.8µM	x	x	x	n	n
CC(=O)NCCNc1ncnc2ccc(-c3ccc(C(=O)N(C)C)cc3)cc12	u	x	u	n	n	n
CC(=O)n1c(Cl)c(NC(=O)CCl)c2ccccc21	22µM	n	n	n	n	n
COc1ccc(CNC(=O)CSc2ccsc2[N+](=O)[O-])cc1	14.1µM	x	x	x	n	n
C/C(=N\S(=O)(=O)c1ccc(C)cc1)Nc1cc(C(C)C)c(O)cc1C	2.82µM	u	n	n	n	n
Cc1c(S(=O)(=O)N2CCOCC2)c(=O)n(C)c(=O)n1C	n	n	n	n	n	n
O=C(N/N=C1/C[C@@H](O)[C@@H](O)[C@@H]2[C@@H]3C(=O)N(Cc4ccc5c(c4)OCO5)C(=O)[C@H]3CC[C@H]12)OCc1ccccc1	n[13.5 µM]	x	x	x	x	n[17.5 µM]
CC(=O)n1c2ccccc2c2ccccc21	n	n	n	n	n	n
CN1CCCC2(CCN(S(=O)(=O)c3ccccc3)CC2)C1	n	x	n	n	x	n
CC(=O)OCC(=O)[C@@]1(O)CCC2C3CC[C@H]4CC(O)CC[C@@]4(C)C3C(=O)C[C@]21C (stereo partly drawn)	n	x	n	n	n	n
CCC1CCCCN1C(=O)CSc1nnc(CNC(=O)COc2ccc(Cl)cc2)o1 (stereo not drawn)	7.1µM	n	n	n	n	n
COc1cccc(/C=C2\SC(=O)N(CCC(=O)NNC(=O)c3cccc(Cl)c3)C2=O)c1	n	-85.8	n	n	n	n
COc1ccc2c(c1)OC(=O)CC2c1ccccc1C (stereo not drawn)	n	x	n	n[0.00818 µM]	n	n
CCN1CCN(c2nc(C)nc3c2sc(=S)n3C)CC1	u	n	10µM	n	n	n
N#C/C(=C1\C(=O)Nc2c(Cl)cc(Cl)cc21)c1nnc2n1CCCCC2	3.5µM	u	n	n	n	n
Cc1nn(-c2ccccc2)c(Cl)c1/C=C1\SC(=S)N(CCCCCC(=O)O)C1=O	x	x	x	x	n	n
SMILES	ALDH1A1 inh	PNC inhibitor	HPGD inh	ALOX12 inhib	GLA inh pH 4.5	aGal spleen mod
Cc1cc(N2CCN(c3ccccc3)CC2)n2ncnc2n1	n	x	x	x	n	n
CC1=NN(c2ccccc2)C(=O)/C1=C\c1ccc(Br)s1	7.94µM	n	28.2µM	n	n	n
Nc1cc(C(=O)O)ccc1N1CCCCC1	n	-100	n	n	n	n
O=C(CSc1n[nH]c(-c2ccco2)n1)N1c2ccccc2Sc2ccccc21	7.9µM	u	13µM	n	n	n
Cc1ccc(-c2csc(=Nc3cccnc3)n2CCCN2CCCC2=O)cc1C	7.94µM	n	n	n	n	n
COc1ccc(COn2c(=O)c(C)[n+]([O-])c3ccccc32)cc1OC	u	-111	n	n	n	n
CC(C)c1nc2ccccc2c2nnc(SCC(=O)NCc3ccco3)n12	n	n	n	n	n	n
O=C(O)CCCC/C=C\C[C@@H](O)/C=C/C=C/C=C\[C@@H](O)CCCC(=O)O	n	x	n	n	n	n
Nn1c(Cc2cccc3ccccc23)nnc1SCc1c(Cl)cccc1Cl	u	n	7.9µM	n	n	n
CC1CCN(c2nc3ccc(C(=O)N4CCN(Cc5ccc6c(c5)OCO6)CC4)cc3s2)CC1	u	n	17.8µM	n	n	n
O=C(Cc1ncc(C(F)(F)F)cc1Cl)Nc1ccc(F)cc1	n	n	n	n	n	n
O=C(Nc1nc2c(F)cc(F)cc2s1)c1ccccn1	10µM	x	x	x	n	n
CCCC(=O)Nc1ccc(S(=O)(=O)N2CCCC2)cc1	n	n	n	n	n	n
CCCOC(=O)c1ccc(O)c(OC)c1	n	x	x	x	n	n
COC(=O)/C=C/S(=O)(=O)c1ccc(NC(C)=O)cc1	0.32µM	n	n	n	n	n
CCCCNC(=O)C1CCCN1C(=O)NC1CCCCC1 (stereo not drawn)	n	-100.0	n	n	n	n
CCN(CC(=O)NCc1ccccn1)S(=O)(=O)c1ccc(Cl)cc1	u	u	22µM	n	n	n
CN(C)c1ncc2nc(-c3ccc(Cl)cc3)c(=O)n(C)c2n1	u	x	x	x	x	n
O=C(C1=C(O)C(=O)N(Cc2ccco2)C1c1cccnc1)c1cc2ccccc2o1 (stereo not drawn)	14.1µM	n	n	n	n	n
O=C(Nc1cnn(Cc2ccc(Cl)cc2Cl)c1)c1noc2c1CCCC2	14µM	n	n	n	n	n
Cc1nc2ccccc2nc1-c1ccc(N=[N+]([O-])c2ccc(-c3nc4ccccc4nc3C)cc2)cc1	n[13.5 µM]	x	n	n[11.4 µM]	x	x
OCn1c2ccccc2c2ccccc21	x	x	x	x	n	n
O=c1c(-c2cc(F)cc(F)c2)nc2cnc(N3CCOCC3)nc2n1CCc1ccccc1	u	x	x	x	x	n
O=C(CCCCCN1C(=O)c2ccccc2C1=O)Nc1ccc(S(=O)(=O)N2CCCCC2)cc1	n	n	n	n	n	n
COC(=O)[C@H](CC(C)C)NC(=O)Nc1ccccc1F	x	x	x	x	n	n
NC(=O)CN1C(=O)C(O)(CC(=O)/C=C\c2ccc3c(c2)OCO3)c2ccccc21 (stereo not drawn)	u	x	x	x	n	n

High-throughput results: PubChem BioAssay, National Center for Advancing Translational Sciences (NCATS)
